Source: PubChem BioAssay
Most compounds without a hit are left out; they make up all but 7.5% or so of the library.
ELG1 genotox: inducers of genotoxicity in HEK293T ELG1-luciferase cells; HEK293T ELG1-luciferase reporter, luminescence, 16 h; Potency, µM (titrated, usually from 46 µM), usual class: activators; 1.3% of 330,000 active; also: nearly all actives have a fitted effect of over 60% in size
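HEK293T cells expressing luciferase-tagged ELG1 were exposed to compound or DMSO vehicle for 16 hr at 37 °C and 5% CO2. Luciferase activity was then measured with ONE-Glo after 30 min at room temperature.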
FLuc modulator: firefly luciferase modulation, counter-screen for miR-21 project | purified FLuc, Km substrates, luminescence inhibition | Potency, µM (titrated, usually from 57.5 µM), usual class: inhibitors | 6.9% of 360,000 active | AID 588342; also: nearly all actives have a fitted effect of over 55% in size
Target sequence (P08659 whole entry, looked up): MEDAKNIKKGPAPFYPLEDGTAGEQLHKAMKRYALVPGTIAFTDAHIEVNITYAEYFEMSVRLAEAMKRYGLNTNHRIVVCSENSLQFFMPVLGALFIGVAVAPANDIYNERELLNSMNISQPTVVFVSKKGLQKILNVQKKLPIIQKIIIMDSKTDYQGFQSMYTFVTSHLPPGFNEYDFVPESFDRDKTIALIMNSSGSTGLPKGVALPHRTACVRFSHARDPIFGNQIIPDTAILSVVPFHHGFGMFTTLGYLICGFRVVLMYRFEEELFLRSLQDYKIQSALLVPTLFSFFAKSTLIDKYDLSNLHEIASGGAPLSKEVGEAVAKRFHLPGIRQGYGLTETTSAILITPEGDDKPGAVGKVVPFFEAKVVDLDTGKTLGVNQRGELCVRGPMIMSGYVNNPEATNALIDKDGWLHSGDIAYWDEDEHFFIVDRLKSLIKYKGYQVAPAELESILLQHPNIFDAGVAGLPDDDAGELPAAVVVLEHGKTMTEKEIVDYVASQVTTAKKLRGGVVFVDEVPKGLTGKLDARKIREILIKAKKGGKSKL
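Purified P. pyralis luciferase, 10 nM final, with Km-level 10 uM D-luciferin and 10 uM ATP in 50 mM Tris acetate pH 7.5, 10 mM Mg acetate, 0.01% Tween-20, 0.05% BSA; 6-point qHTS titration about 60 µM downward; luminescence read.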
Luc counter: Kinase-Glo luciferase inhibition (counter-screen); Kinase-Glo luciferase, ATP luminescence, 8 min; 0.28% of 200,000 active; Q27757; Potency, µM (doses to about 38.3 µM), actives largely listed as inhibitors; also: nearly all actives have a fitted effect of over 60% in size
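Light output from Kinase-Glo luciferase with luciferin and 10 uM ATP in 50 mM imidazole pH 7.2, KCl, MgCl2, Tween 20, BSA; compound pin-delivered, 8-min ambient incubation, then luminescence read.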
Rab9 prom act: activators of Rab9 promoter. Huh7 Rab9 promoter-luciferase reporter, luminescence, 24 h. Potency, µM (highest dose often 9.22 µM), most hits filed as activators. 2.8% of 320,000 active. AID 485297; also: nearly all actives have a fitted effect of over 60% in size
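Stable Rab9-luc Huh7, 1500 cells/well, 2 h settle; cmpd in DMSO, 24 h, 37 °C/5% CO2; luciferase reagent 10 min RT; luminescence.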
NPC1 promoter act: NPC1 promoter activation. Huh7 NPC1 promoter luciferase reporter, 24 h. Potency, µM (series often up to 9.22 µM), actives largely listed as activators. 2.4% of 320,000 active; also: nearly all actives have a fitted effect of over 60% in size
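Huh7 cells stably carrying NPC1 promoter–luciferase, plated in Opti-MEM with 10% FBS for 2 h, were exposed to compound in DMSO for 24 h at 37 °C; luciferase reagent was added for 10 min and luminescence read.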
SMN2 splice up: increases expression of the SMN2 splice variant; 2.8% of 210,000 active; Potency, µM (top dose mostly 46.1 µM), usual class: activators; HEK293 SMN2-luciferase splicing reporter, luminescence, 30-36 h; also: nearly all actives have a fitted effect of over 55% in size
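HEK293 cells carry an SMN2 […]–luciferase reporter in which exon 7 inclusion puts luciferase in frame. Cells were plated 10-12 h before compound addition, then incubated 30-36 h at 37C. ONE-Glo luminescence was read; sodium butyrate at 4.5 mM final served as control.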
Numbers stand for hits; n = inactive; u = inconclusive; x = no result given; ! = not confirmed by another sample; [ ] = another dose, or the depositor's remark. Calls follow the shape of the dose curve; as a rule, active = well fitted curve in the direction sought with a large enough effect; inconclusive = small, poorly fitted or top-dose-only effect, or another doubt; inactive = no such curve, though single readings can be large; an effect the other way counts as inactive or inconclusive.

SMILES	ELG1 genotox	FLuc modulator	Luc counter	Rab9 prom act	NPC1 promoter act	SMN2 splice up
COc1ccc(C(=O)CNc2cccc(F)c2)cc1	u	11µM	x	n[1.84 µM]	u	x
O=C(Nc1ccc(O)c(-c2nc3ccccc3s2)c1)C1=COCCO1	n	n	n	n	n	n
CC(=O)Oc1ccc(/C=C2\N=C(C3CCCCC3)OC2=O)cc1	n	17µM	n	n	n	n
N#Cc1c(-n2ncnc2-c2cccc(Cl)c2)sc2c1CCCCC2	x	1.51µM	x	x	x	n
CCOc1ccc(Oc2ccc(C(F)(F)F)cc2N)cc1	n	u	n	n	n	n[1.84 µM]
CC1(C)CN=C(N(Cc2ccccc2)C(=O)Nc2ccccc2)S1	u	15.1µM	n	u	u	n
CSc1ccccc1C(=O)NCCSc1ccccc1	u	n	n	n	n	n
O=C(/C=C/c1ccc(F)cc1)N1CCCN(C(=O)/C=C/c2ccc(F)cc2)CC1	n	u	n	n	n	n
O=C(/C=C/c1ccccc1Cl)Nc1ccncc1	n	4.26µM	n	2.82µM	u	n
COC(=O)c1sccc1NC(=O)/C=C/c1ccc(Cl)cc1	u	u	u	u	n	u
CCCC(=O)Nc1nnc(S(=O)(=O)N2CCCCCC2)s1	n	10.7µM!	x	n	n	x
CCC(=O)NCCc1nc2cc(NC(=O)c3ccc(F)cc3)ccc2n1C	7.3µM	17µM	x	2.8µM	1.3µM	x
O=C(COc1ccc(Cl)cc1Br)NC1CC1	n	13µM	x	n	u	x
CC(C)Oc1ccc(C(=O)N/N=C/c2ccc(-c3ccc(S(=O)(=O)Nc4ncccn4)cc3)o2)cc1	n	26.9µM	n	n	n	n
COc1cccc(-c2nnn(CC(=O)N3CCCCC3)n2)c1	n	n	x	n	n	x
COc1ccc(/C=C/C(=O)c2c(O)cc(C)oc2=O)c(OC)c1	16µM	1.3µM	u	1.8µM	3.5µM	n
c1ccc2c(c1)CCN(c1nc3ccccc3n3cnnc13)C2	n	u	n	n	n	n
O=c1oc2ccccc2cc1-c1cn2cccnc2n1	u	4.3µM	u	0.56µM	1µM	4.5µM
S=C(Nc1ccc(Cl)cc1)c1nc2ccccc2s1	n	6.7µM	n	3.5µM	4µM	u
Cc1ccc(/C=N/NC(=O)c2ccoc2C)s1	u	15µM	u	3.2µM	u	10µM
COc1ccccc1Nc1cc(C(=O)NCc2cccnc2)c2ccccc2n1	n	8.5µM	x	n	n	x
Oc1cccc2ccc(/C=C/c3cccs3)nc12	2.2µM	2.1µM	n	2.8µM	u	n
C/C(=N\NC(=O)c1ccco1)c1ccc(-c2ccccc2)cc1	9.2µM	2.4µM	x	3.5µM	3.2µM	x
COCCCn1c(O)c(/C=C2\N=C(C#N)C(=Nc3ccc(C)cc3)O2)sc1=S	n	6.7µM	x	n	n	x
COc1cccc(-c2cc(C(=O)N3CCCc4ccccc43)no2)c1	n	12µM	n	n	n	u
SMILES	ELG1 genotox	FLuc modulator	Luc counter	Rab9 prom act	NPC1 promoter act	SMN2 splice up
O=C(NC(=S)Nc1ccc2cn[nH]c2c1)c1ccccc1	n	19µM	n	4.5µM	3.5µM	18µM
COc1cc2c(-c3ccc(C)cc3)nc3c(c(C)nn3-c3ccccc3)c2cc1OC	x	n	x	x	x	n
O=C(O)c1cccc(Cn2c(Cl)c(/C=N/Nc3ccccc3)sc2=O)c1	n	26.9µM	n	n	n	n
COc1ccccc1-c1cc(C(=O)NCc2ccc(Cl)cc2)no1	n	u	n	n	n	n
Cc1ccc(C(=O)c2oc3ccccc3c2NC(=O)Cc2ccccc2)cc1	x	n	x	x	x	n
O=C(OCCOc1ccccc1Cl)c1ccc(-n2cnnn2)cc1	n	21µM	n	n	n	n
Cc1cccc(-c2nc(C#N)c(NC3CCCCC3)o2)c1	u	7.6µM	n	1.8µM	2.5µM	10µM
CCn1cc(S(=O)(=O)Nc2cc(F)ccc2C)cn1	n	n	n	n	n	n
N#Cc1c(-n2ncnc2-c2ccccc2C(F)(F)F)sc2c1CCCCC2	x	0.239µM	x	x	x	n
Cc1cc([N+](=O)[O-])ccc1N(C)C	n	n	n	n	n	n
O=C(/C=C/c1ccco1)Nc1cccnc1	u	19µM	n	u	u	u
COc1ccc(/C=N/NC2=NCCCCC2)cc1	u	u	n	u	n	n
Cc1nc2cc(NC(=O)c3ccco3)ccc2n1C	2.3µM	8.5µM	x	0.32µM	0.5µM	x
Cc1noc(/C=C/c2ccccc2F)c1S(=O)(=O)N1CCC(C(=O)Nc2ccc(C#N)cc2)CC1	x	n	x	x	x	x
C/C(=N/NC(=O)c1ccncc1)c1ccc(NC(=O)c2ccccc2)cc1	n	21µM	x	n	n	x
Cc1cccc(-n2c(C)cc(/C=C3\NC(=O)NC3=O)c2C)c1	u	6.7µM	x	n	n	x
Cc1cc(C)n2nc(-c3ccc(Cl)cc3)cc2n1	14.6µM	3.79µM	x	3.55µM	3.98µM	x
COC(=O)c1sccc1N/N=C/c1ccc(OC)c(OC)c1OC	u	15µM	n	u	u	14µM
Oc1ccc(NCc2ccccc2OCc2ccccc2)cc1	n	u	n	n	n	n
O=C(Cn1ncc2c3ccccc3n(Cc3ccccc3)c2c1=O)NCCCN1CCCCC1	x	n	x	x	x	n
CC(=O)Nc1ccc(/C(C)=N/NC(=O)c2ccncc2)cc1	n	n	n	n	n	n
CCOC(=O)c1cc(-c2ccccc2)n(-c2cccc(C(=O)Nc3cccc(C)c3)c2)c1C	x	n	x	x	x	x
COc1ccc2c(c1)c1c(c(=O)n(-c3ccc(OC)c(OC)c3)c(=O)n1Cc1ccccc1F)n2C	x	n	x	x	x	x
CC1Cc2cc(/C=C3/SC(=S)N(C)C3=O)ccc2O1 (stereo not drawn)	u	1.07µM	x	u	u	x
c1ccc(-c2csc(Nc3ncccn3)n2)cc1	1.3µM	0.6µM	n	0.35µM	0.63µM	2.5µM
SMILES	ELG1 genotox	FLuc modulator	Luc counter	Rab9 prom act	NPC1 promoter act	SMN2 splice up
Cc1ccc(-c2cc(C(F)F)n3ncc(C(=O)N4CCN(c5cccc(C)c5C)CC4)c3n2)cc1	x	n	n	x	x	n
CCOC(=O)c1ccccc1NC(=O)c1cn(CC)c2nc(C)ccc2c1=O	u	3.4µM	n	0.79µM	1µM	n
COC(=O)c1ccc(NC(=O)Cn2ccn3nc(-c4ccc(OC)cc4)cc3c2=O)cc1	x	n	x	x	x	x
CCOC(=O)c1cccc(NC(=O)c2cc3c(=O)n(C)c4ccccc4c3n2C)c1	x	n	x	x	x	n
Cc1csc2nc(-c3cccc(NC(=O)c4ccccc4Cl)c3)cn12	x	12µM	x	x	x	x
COc1cccc2sc(Nc3nc4ccc(NC(C)=O)cc4s3)nc12	n	u	n	n	n	n
COc1ccccc1CNC(=O)COC(=O)c1ccc(-n2cnnn2)cc1	n	n	x	n	n	x
COc1ccc(/C=N/n2cnnc2SCCO)cc1OC	n	u	n	n	n	n
